# Bioassay records from PubChem.
# NR3A LBD binder: NR3A (human) ligand-binding domain modulation; NR3A LBD differential scanning fluorimetry, Tm shift; 0% = protein alone, 100% = glycine-bound protein; 2.5% of 340,000 active; AID 1259313; Tm shift relative to glycine control, % at 25 µM;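 active = melting temperature shift of at least 10% of the positive control shift, at one fixed dose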
# MPTP block: permeability transition pore inhibition; 1.4% of 360,000 active; inhibition, % at 10 µM; AID 602449; isolated mouse mitochondria, Ca2+ swelling absorbance, 30 min;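 active = inhibition of 50% or more, scaled per plate between neutral and stimulator controls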;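 also: 0% = DMSO wells given calcium and 100% = 1 mM EGTA wells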
# FAS TE block: FAS thioesterase (human) inhibition; recombinant FAS-TE, OMFH fluorogenic substrate, fluorescence endpoint; inhibition, % at 15 µM; 0.67% of 360,000 active;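 active = compounds whose normalised, plate-corrected inhibition of enzyme fluorescence in the single-dose primary screen is 50% or more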;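 also: 0% = DMSO with enzyme and 100% = substrate without enzyme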
# MIN6 prolif: MIN6 beta-cell proliferation induction; 0.29% of 330,000 active; MIN6 cells proliferation, ATPlite luminescence, 48 h; cells starved in 0.2% serum; 100% = growth in 10% serum; proliferation, % at 10 µM;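 active = compounds whose signal lies at least 3.5 SD above the mean of all wells on their plate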;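 also: 0% = DMSO-treated cells in low-serum medium and 100% = 10% serum control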
# p-CIP stab down: p/CIP protein destabilization; 0.01% of 290,000 active; Q05BA5; F442A p/CIP-EGFP cells, EGFP fluorescence, 16 h; decrease of EGFP signal, % at 10 µM;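 active = EGFP signal decrease of at least 30% at 10 µM or well 3 SD below plate mean, unless failing retest; inactive = the rest, including hits failing retest or dose response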
# FAS-TE conf: confirmation of human fatty acid synthase thioesterase inhibitors. shares compounds with FAS TE block. recombinant FAS-TE, OMFH fluorogenic substrate, fluorescence. inhibition, % at 15 µM. 45% of 2,300 active. AID 624325;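 active = compounds inhibiting the enzyme by at least 50% at 15 µM in any one of the replicates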;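 also: 0% = enzyme with DMSO only and 100% = wells lacking enzyme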
# * marks the source's active call; other numbers are inactive results; nt = no result given. Most compounds without a hit are left out; they make up all but 4.1% or so of the library.
SMILES,NR3A LBD binder,MPTP block,FAS TE block,MIN6 prolif,p-CIP stab down,FAS-TE conf
COc1cc(NCC2COc3c(ccc(OC)c3OC)C2=O)c([N+](=O)[O-])cc1OC (stereo not given),nt,0.0,20.0,nt,nt,nt
CC(C)[C@H](NC(=O)OC(C)(C)C)c1nnc(S(=O)(=O)Cc2c(F)cccc2Cl)o1,0.0,-3.9,83.2*,-5.7,-19.2,81.7*
COc1ccc(NC(=O)c2cccc(N3C(=O)C4C5C=CC(C6CC56)C4C3=O)c2)c(OC)c1 (stereo not given),-2.6,-2.0,4.0,0.8,-11.3,nt
CC[C@@H](C)[C@H](NC(=O)OC(C)(C)C)c1nnc(S(=O)(=O)Cc2cc(C)ccc2C)o1,1.7,26.7,73.0*,-7.0,-19.8,78.7*
CCOc1ccc2nc(Cl)c(C3CC(c4ccco4)=NN3S(=O)(=O)c3ccccc3)cc2c1 (stereo not given),-0.4,0.9,52.9*,-1.8,-14.7,24.2
COc1ccc(-c2cnnn2-c2ccc(NC(=O)c3ccc(S(=O)(=O)N4CCCCC4)cc3)cc2)cc1OC,0.8,1.4,87.5*,-2.3,-27.6,5.8
C=CCn1c(SCc2cc([N+](=O)[O-])cc3c2OCOC3)nc2cc(C(=O)O)ccc2c1=O,0.3,0.2,83.1*,-1.2,7.8,77.3*
Cc1c(C(=O)OCCOc2ccc(Br)cc2)sc(=S)n1C,-3.1,1.7,69.0*,2.7,2.1,62.8*
COc1cc(NC(=O)CCC2CCCC2)cc(-n2cnnn2)c1,-5.3,11.4,60.4*,1.8,-0.1,12.2
CCOC(=O)c1csc(NC(=O)C2=COCCO2)n1,-0.6,0.7,-5.9,-0.5,-8.5,nt
O=C(NCc1ccccc1)/C(=C/c1cccc([N+](=O)[O-])c1)NC(=O)c1ccco1,1.0,0.7,69.4*,0.6,0.2,78.9*
O=C(NCc1ccc(C(F)(F)F)cc1)C1CC(c2c(Cl)cccc2Cl)=NO1 (stereo not given),-15.0,0.6,54.9*,-3.2,-6.8,55.4*
Cc1cccc(Oc2ccc(S(=O)(=O)N3CCCCC3)cc2NC(=O)C2=COCCO2)c1,-1.3,-0.8,65.3*,-7.1,nt,5.5
CC(C)(C)c1ccc(/C=N/NC(=S)NC2CCCCC2)cc1,-5.2,11.1,52.7*,-5.3,2.1,44.6*
Cc1ccc(S(=O)(=O)Cn2nnnc2C(c2ccccc2)N2CCN(c3ccccc3)CC2)cc1 (stereo not given),2.3,1.2,57.2*,-1.9,-3.5,8.2
COc1ccc(-c2ccc(C)cc2)cc1[C@H]1[C@H]2C=CC[C@@H](C)[C@@H]2C(=O)N1Cc1ccccc1,-1.2,-0.8,24.7,-8.3,8.5,nt
N#Cc1ccc(-c2nc3ccc(Cl)cn3c2Cc2cccc(Cl)c2)cc1,nt,-0.3,21.6,nt,nt,nt
O=C1NC(Cc2ccccc2)c2nc3ccccc3c(=O)n2-c2cc3ccccc3cc21 (stereo not given),nt,-0.6,69.8*,nt,nt,-1.9
Cc1ccc([N+](=O)[O-])cc1S(=O)(=O)N(C(=O)c1ccncc1)c1ccc2oc3c(c2c1)CCCC3,-9.1,-0.2,72.2*,-6.2,-2.9,25.9
CCOC(=O)C1(C)CCCN(C(=O)c2ccc3c(c2)CCO3)C1 (stereo not given),nt,0.0,-6.1,nt,nt,nt
CC(OC(=O)C1=COCCO1)C(=O)Nc1cccc(S(=O)(=O)N2CCOCC2)c1 (stereo not given),-1.6,-0.3,-6.7,-1.7,-3.1,nt
O=C(Nc1cccc(Cl)c1)Nc1ccccc1C(=O)O,3.9,2.6,-9.8,3.0,-2.9,nt
Cc1c(-c2ccccc2)oc2c(C(=O)N3CCN(c4ccc([N+](=O)[O-])cc4)CC3)cccc2c1=O,-24.7,-19.7,60.2*,-0.8,-12.4,10.2
COc1ccccc1N1CCN(C(=O)CCc2nnc3ccc(N4CCC(C)CC4)nn23)CC1,-1.4,0.5,-1.1,-3.1,-1.2,nt
O=C(O)C1CCCN1S(=O)(=O)c1ccc2[nH]c(=O)c(=O)[nH]c2c1 (stereo not given),4.1,2.6,-7.3,0.1,1.3,nt
SMILES,NR3A LBD binder,MPTP block,FAS TE block,MIN6 prolif,p-CIP stab down,FAS-TE conf
CCOc1ccc(C(=O)NCC(=O)Nc2ncccc2C)cc1OCC,-0.3,0.5,-4.8,0.8,nt,nt
Cc1c(C(=O)Nc2cccc(Cl)c2)oc2ccc(S(=O)(=O)N3CCC4(CC3)OCCO4)cc12,-0.2,1.7,65.6*,-5.2,-12.9,1.0
C/C(=N\OCc1nc2ccccc2c(=O)n1/N=C/c1cc(C)cc([N+](=O)[O-])c1O)c1ccccc1,0.8,-1.4,-2.2,-5.3,3.3,nt
O=C(O)c1cc(-c2ccc(Br)s2)nc2ccccc12,2.4,0.5,-1.6,-5.4,-5.3,nt
C/C(=N\NC(=O)c1nnn(-c2nonc2N)c1CSc1ccc(C)cc1)c1ccco1,-1.4,-1.4,6.8,0.2,3.1,nt
COc1ccc(C(=O)CN(CCC(=O)O)S(=O)(=O)c2ccc([N+](=O)[O-])cc2)cc1,2.7,0.3,71.4*,-0.2,nt,80.0*
O=C(COC(=O)C1CCC(=O)N1)Nc1cc(Cl)ccc1Cl (stereo not given),-2.8,-0.3,-7.4,-1.7,-3.1,nt
CC(C)(C)c1ccc(CSc2nnc(-c3ccccn3)n2Cc2ccco2)cc1,20.0*,-0.6,53.2*,-3.9,-9.5,12.6
C[C@@H](c1ccccc1)N1C[C@@H](COCc2ccccc2)Oc2cc(N3CC[C@H](O)C3)ccc2S1(=O)=O,nt,1.0,22.7,nt,nt,nt
COC(=O)CSc1nc(NCc2ccccc2)nc(N(C)C)n1,-2.4,-0.1,7.8,-4.1,4.9,nt
CCCCCCCCNC(=O)/C(C#N)=C/c1ccccc1[N+](=O)[O-],-15.5,2.2,56.6*,-5.7,-12.9,73.4*
CCn1c(=O)cc(OCC(=O)Nc2ccccc2C#N)c2ccccc21,-1.4,-0.2,-5.8,2.4,2.9,nt
COc1cc(/C=C2\SC(c3ccc(C)cc3)=NC2=O)cc(OC)c1O,-17.1,13.6,-16.0,-4.3,-5.6,nt
Cc1nnc(SC(C)C(=O)Nc2sc3c(c2C#N)CCCC3)[nH]c1=O (stereo not given),1.7,0.0,-3.9,0.0,-3.4,nt
CCC1CCCCN1c1ccc([N+](=O)[O-])cc1/C=N/NC(=O)Cn1c2ccccc2c(=O)c2ccccc21 (stereo not given),-2.5,1.2,60.4*,-1.4,2.4,21.0
CN1CCN(C2=Cc3ccccc3Sc3cc(F)c(Cl)cc32)CC1,4.3,31.9,20.1,-3.5,-22.5,nt
CC(=O)Nc1cccc(NC(=O)CSc2nc(C3CC3)nc3ccccc23)c1,5.5,1.5,-0.9,-6.2,-13.8,nt
